# Results published in PubChem BioAssay (NCATS).
# Results filed as inconclusive are left out. Some structures have more than one record in an assay (separate samples or runs), and their calls can disagree. Active and inactive are the calls of the source. The call rests on the fitted dose curve.
# Assay: A High-Content qHTS Against Drug Library for the Identification of Small Molecules that Inhibit DYT1 Early Onset Primary Dystonia-Associated Cell Pathology (AID 1645839)
# Details: HEK293 Flp-In EGFP-delE TorsinA, punctate imaging, 48 h; series mostly up to 46.1 µM; % pathology change, negative = correction: at the top concentration
# Text: Nicole Calakos M.D., Ph.D.
# Duke University School of Medicine, Durham, NC
# In DYT1 dystonia due to delGAG in the TOR1A gene, there is a robust and widely replicated finding of TorsinA protein mislocalization caused when the mutant protein is in excess of the wildtype protein (1-7). Stable HEK293 cell lines were created that replicate this phenomenon. Inducible expression of an EGFP-hu delE TorsinA encoding cDNA causes pronounced punctate cellular distribution. […] This phenotypic difference in EGFP-huTorsinA fusion protein distribution serves as an indicator of cell pathology. […] RNAi screen results with the assay were validated in DYT1 patient cell phenotypes, intersected with a known dystonia gene, and led to discovery of new human genetic dystonia associations.
# The bioassay described herein is a high-content image screen with two readouts. The "%pathology" readout is the primary qHTS data channel, while the "cellcount" is the counterscreen qHTS channel. Desired active compounds are those that show inhibition in %pathology channel but no activity or minimal toxicity in cellcount readout.
# 1. Kustedjo, K., Bracey, M.H., and Cravatt, B.F. (2000). […] J. Biol. Chem. 275, 27933 - 27939.
# 2. Bragg, D.C., Kaufman, C.A., Kock, N., and Breakefield, X.O. (2004). Inhibition of N-linked glycosylation prevents inclusion formation by the dystonia-related mutant form of torsinA. Mol. Cell. Neurosci. 27, 417 - 426.
# 3. Gonzalez-Alegre, P., and Paulson, H.L. (2004). Aberrant Cellular Behavior of Mutant TorsinA Implicates Nuclear Envelope Dysfunction in DYT1 Dystonia. J. Neurosci. 24, 2593 - 2601.
# 4. Goodchild, R.E., and Dauer, W.T. (2004). Mislocalization to the nuclear envelope: an effect of the dystonia-causing torsinA mutation. Proc. Natl. Acad. Sci. U. S. A. 101, 847 - 852.
# 5. Kock, N., Allchorne, A.J., Sena-Esteves, M., Woolf, C.J., and Breakefield, X.O. (2006). RNAi blocks DYT1 mutant torsinA inclusions in neurons. Neurosci. Lett. 395, 201 - 205.
# 6. Hewett, J.W., Nery, F.C., Niland, B., Ge, P., Tan, P., Hadwiger, P., Tannous, B.A., Sah, D.W.Y., and Breakefield, X.O. (2008). siRNA knock-down of mutant torsinA restores processing through secretory pathway in DYT1 dystonia cells. Hum. Mol. Genet. 17, 1436 - 1445.
# 7. Calakos, N., Patel, V.D., Gottron, M., Wang, G., Tran-Viet, K.N., Brewington, D., Beyer, J.L., Steffens, D.C., Krishnan, R.R., and Zuchner, S. (2010). Functional evidence implicating a novel TOR1A mutation in idiopathic, late-onset focal dystonia. J. Med. Genet. 47, 646 - 650.
# 8. Rittiner* JE, Caffall* ZF, Hernandez-Martinez R, Sanderson SM, Pearson JL, Tsukayama KK, Liu AY, Xiao C, Tracy S, Shipman MK, Hickey P, Johnson J, Scott B, Stacy M, Saunders-Pullman R, Bressman S, Simonyan K, Sharma N, Ozelius LJ, Cirulli ET, Calakos N. Functional Genomic Analyses of Mendelian and Sporadic Disease Identify Impaired eIF2alpha Signaling as a Generalizable Mechanism for Dystonia. Neuron. 2016 Dec 21;92(6):1238-1251. doi: 10.1016/j.neuron.2016.11.012. Epub 2016 Dec 8. PMID: 27939583; PMCID: PMC5320521.
# High-content, High-throughput Drug Screening Assay
# The TorsinA mislocalization assay was modified from the previously published assay to accommodate compound testing in 1536 well format.1 Briefly, Flp-In T-REx 293 cells from Invitrogen in which a single copy of a cDNA is recombined into a specific genomic locus was used to create tetracycline-inducible expression of cDNA encoding either EGFP-hTOR1A (WT) or EGFP-delE hTOR1A (DYT1). WT and DYT1 cells were diluted to a concentration of 2 x 10^5 cells/mL in reduced serum media (DMEM High Glucose containing 1% tetracycline-tested FBS, 2 mM L-Glutamine, and 1% Penicillin/Streptomycin). 4 µl of WT cells and 4 µl of DTY1 cells were added to column 1 and columns 2-48, respectively, of a poly-D-lysine-coated, low base, black, clear bottom 1536 well plate (Corning, Corning, NY) using the BioRAPTR FRD Microfluidic Workstation (Beckman Coulter, Indianapolis, IN). The final cell number was 800 cells/well. […]
# Potency means the concentration at half of the fitted maximal effect.
Compound,"% pathology change, negative = correction",Potency
COc1ccc(Cc2nccc3cc(OC)c(OC)cc23)cc1OC,-20.4% (inactive),
NCC1(CC(=O)O)CCCCC1,24% (inactive),
O=C1CC[C@@]2(O)[C@H]3Cc4ccc(O)c5c4[C@@]2(CCN3CC2CC2)[C@H]1O5,-16.5% (inactive),
C#CCN(C)[C@H](C)Cc1ccccc1,5.37% (inactive),
NCCc1cc(O)c(O)cc1O,9.46% (inactive),
Cc1ccc(S(=O)(=O)N[C@@H](CCCCN)C(=O)CCl)cc1,-0.608% (inactive),
COC[C@@H](NC(C)=O)C(=O)NCc1ccccc1,2.84% (inactive),
COc1ccc2c(c1OC)CN1CCc3cc4c(cc3C1C2)OCO4 (stereo not given),17.5% (inactive),
Cc1ncc(CNC(=O)N(CCCl)N=O)c(N)n1,12.8% (inactive),
CCCC1CCCCN1 (stereo not given),-2.08% (inactive),
C=CCN1CC[C@]23c4c5ccc(O)c4O[C@H]2C(=O)CC[C@@]3(O)[C@H]1C5,-20.8% (inactive),
NCC(O)c1ccc(O)cc1 (stereo not given),19.7% (inactive),
Clc1cccc(N2CCNCC2)c1,1.45% (inactive),
CCC1(C2=NCCN2)Cc2ccccc2O1 (stereo not given),-4.81% (inactive),
CCN(CC)CCOC(=O)C(O)(c1ccccc1)c1ccccc1,4.65% (inactive),
N[C@@H](Cc1ccc(N(CCCl)CCCl)cc1)C(=O)O,-3.16% (inactive),
CC1NCCOC1c1ccccc1 (stereo not given),1.55% (inactive),
CCOP(=S)(OCC)Oc1cc(C)nc(C(C)C)n1,-6.52% (inactive),
c1ccc(C2CC2)c(OCC2=NCCN2)c1,-3.57% (inactive),
CC(C)CC(N(C)C)C1(c2ccc(Cl)cc2)CCC1 (stereo not given),10.5% (inactive),

Compound,"% pathology change, negative = correction",Potency
Cc1cccc(C)c1NC(=O)CN1CCCC1=O,5.26% (inactive),
CC(C)=CCOc1c2occc2cc2ccc(=O)oc12,-0.31% (inactive),
OCCOc1ccccc1,3.26% (inactive),
O=C(NC(O)C(Cl)(Cl)Cl)NC(O)C(Cl)(Cl)Cl (stereo not given),1.84% (inactive),
CNCC(O)c1ccc(O)cc1 (stereo not given),3.5% (inactive),
O=[N+]([O-])c1cc([As](=O)(O)O)ccc1O,-6.77% (inactive),
CC1OC(C)OC(C)O1 (stereo not given),14.4% (inactive),
CC(=O)[C@H]1CC[C@H]2[C@@H]3CC[C@H]4C[C@](C)(O)CC[C@]4(C)[C@H]3CC[C@]12C,2.05% (inactive),
CC(=O)[C@H]1CC[C@H]2[C@@H]3CC[C@H]4C[C@H](O)CC[C@]4(C)[C@H]3C(=O)C[C@]12C,-26% (inactive),
CC(C)(C)CC(C)(C)c1ccc(O)cc1,-7.18% (inactive),
Cc1ccc(-c2nc3ccc(C)cn3c2CC(=O)N(C)C)cc1,8.58% (inactive),
CCC(COC(=O)c1cc(OC)c(OC)c(OC)c1)(c1ccccc1)N(C)C (stereo not given),-9.93% (inactive),
CCN(C(C)=O)c1cccc(-c2ccnc3c(C#N)cnn23)c1,-22.4% (inactive),
CC(C)(C)NCC(O)c1cc(Cl)c(N)c(Cl)c1 (stereo not given),-23.2% (inactive),
Oc1cc(Cl)ccc1Oc1ccc(Cl)cc1Cl,-4.86% (inactive),
O=C(O)c1ccc2[nH]cc(CCCCN3CC=C(c4ccccc4)CC3)c2c1,-4.42% (inactive),
NP(N)(=O)NC(=O)c1ccc(F)cc1,13.1% (inactive),
Cc1ccc2c(c1)C1CN(C)CCC1N2 (stereo not given),-14.7% [at 19.1 µM] (inactive),
Oc1cccc2cccnc12,,31.6 µM (active) and inactive
Nc1ccncc1,15.5% (inactive),
